From PubChem
This is a sample that favours compounds with a hit; in the whole collection about 11% have one here.
G9a inh – qHTS Assay for Inhibitors of Histone Lysine Methyltransferase G9a. Potency, µM (titrated, usually from 102 µM), for the others: at the highest dose activity, negative = inhibition, most hits filed as inhibitors. Histone-lysine N-methyltransferase EHMT2 (Homo sapiens), Q96KQ7. 8.8% of 350,000 active. G9a H3K9 monomethylation, AlphaScreen, 2 h. AID 504332, 2011; note: % is set by controls: 0 for no effect and ±100 for the full control effect; nearly all actives have a fitted effect of over 75% in size
Target sequence (Q96KQ7 913-1193 limits assumed): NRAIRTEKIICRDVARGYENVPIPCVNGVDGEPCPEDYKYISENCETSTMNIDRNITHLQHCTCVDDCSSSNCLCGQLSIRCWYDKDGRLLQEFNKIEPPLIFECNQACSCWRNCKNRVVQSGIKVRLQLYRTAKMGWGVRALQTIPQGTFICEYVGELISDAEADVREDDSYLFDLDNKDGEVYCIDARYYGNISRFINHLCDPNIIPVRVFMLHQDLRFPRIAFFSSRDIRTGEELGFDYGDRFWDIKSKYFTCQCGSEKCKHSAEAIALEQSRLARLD
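Using a bead-based AlphaScreen, monomethylated H3K9 product from 2 h room-temperature reactions (G9a 20 nM, peptide 500 nM, SAM 20 uM) was detected with 0.5 ug/mL rabbit anti-H3K9me1 antibody.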
PLK1 PBD block – qHTS for Inhibitors of PLK1-PDB (polo-like kinase 1 - polo-box domain): Primary Screen | Serine/threonine-protein kinase PLK1 (Homo sapiens), P53350 | Plk1 PBD binding of FITC phosphopeptide, fluorescence polarization | Potency, µM, for the others: max response, negative = inhibition, usual class: inhibitors | 2.8% of 360,000 active | AID 720504, 2013; note: series mostly up to about 57 µM; % is set by controls: 0 for no effect and ±100 for the full control effect; nearly all actives have a fitted effect of over 65% in size
BAZ2B block – qHTS Assay for Inhibitors of BAZ2B; 4.4% of 360,000 active; Potency, µM (series often up to 114 µM), for the others: top-dose activity change, negative = inhibition, hits mostly inhibitors; Bromodomain adjacent to zinc finger domain protein 2B (Homo sapiens), Q9UIF8; AlphaScreen BAZ2B-H3K14Ac peptide displacement; note: % is set by controls: 0 for no effect and ±100 for the full control effect; nearly all actives have a fitted effect of over 60% in size
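AlphaScreen luminescence quantifies BAZ2B engagement of H3K14Ac peptide; the protein and biotinylated peptide are both at 50 nM final, buffer PBS pH 7.4 with 0.01% Tween-20, all steps at room temperature.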
VDR inh – Inhibitors of the vitamin D receptor (VDR): qHTS; Vitamin D3 receptor (Homo sapiens), P11473; VDR-SRC2-3 peptide fluorescence polarization, 2 h; Potency, µM, inactives show max response, negative = inhibition, usual class: inhibitors; 0.93% of 400,000 active; AID 504847, 2011; note: % is set by controls: 0 for no effect and ±100 for the full control effect
Target sequence (P11473 whole entry, looked up): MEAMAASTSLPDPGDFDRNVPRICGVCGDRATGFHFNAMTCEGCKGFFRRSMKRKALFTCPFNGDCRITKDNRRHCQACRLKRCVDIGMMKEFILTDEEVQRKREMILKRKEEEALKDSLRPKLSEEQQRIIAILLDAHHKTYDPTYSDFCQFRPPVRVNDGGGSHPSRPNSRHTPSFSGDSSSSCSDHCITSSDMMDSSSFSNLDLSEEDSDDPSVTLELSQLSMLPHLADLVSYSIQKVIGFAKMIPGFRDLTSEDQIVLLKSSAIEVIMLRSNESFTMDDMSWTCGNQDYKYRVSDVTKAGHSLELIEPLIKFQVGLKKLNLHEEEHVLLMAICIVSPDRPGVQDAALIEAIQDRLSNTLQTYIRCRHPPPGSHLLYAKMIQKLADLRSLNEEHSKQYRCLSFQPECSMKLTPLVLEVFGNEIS
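The screen uses fluorescence polarization to detect compounds that interfere with recruitment of the SRC2-3 coactivator peptide to VDR; plates are read after 2 h at room temperature.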
JMJD2A Tudor – qHTS Assay for Inhibitors of JMJD2A-Tudor Domain. Lysine-specific demethylase 4A (Homo sapiens), O75164. AlphaScreen JMJD2A-Tudor / H3K4me3 peptide binding. Potency, µM (doses to about 114 µM), inactives show at the top dose activity change, negative = inhibition, actives largely listed as inhibitors. 4.4% of 390,000 active; note: % is set by controls: 0 for no effect and ±100 for the full control effect; nearly all actives have a fitted effect of over 50% in size
HP1b binding inh – HTS for Inhibitors of HP1-beta Chromodomain Interactions with Methylated Histone Tails; Chromobox protein homolog 1 (Homo sapiens), P83916; AlphaScreen HP1-beta / biotin-H3K9me3 peptide binding; Potency, µM (doses to about 114 µM), for the others: top-dose activity change, negative = inhibition, actives largely listed as inhibitors; 0.56% of 390,000 active; note: nearly all actives have a fitted effect of over 70% in size
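AlphaScreen: HP1-beta (50 nM) preformed 30 min with biotin-H3(1-18)K9me3 peptide (50 nM) in PBS pH 7.4, 0.01% Tween-20. Compound added for 30 min at RT, then streptavidin donor/nickel chelate acceptor beads (10 ug/mL) for 30 min.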
The depositor's hits bear a star; ? = inconclusive; . = no result given; [ ] = remark or other dose. Calls come from the whole dose curve; as a rule, active = well fitted curve in the direction sought with a large enough effect; inconclusive = small, poorly fitted or top-dose-only effect, or another doubt; inactive = no such curve, though single readings can be large; an effect the other way counts as inactive or inconclusive. Potency is the fitted concentration of half-maximal effect.

SMILES	G9a inh	PLK1 PBD block	BAZ2B block	VDR inh	JMJD2A Tudor	HP1b binding inh
CC[N+]1(C)CC2CCC(C)(C1)C2(C)C (stereo not drawn)	?	-11%	-2%	3%	32µM*	-8%
CCOC(=O)C(CCc1ccccc1)NC(C)C(=O)N1CCCC1C(=O)O (stereo not drawn)	-29%[2.33 µM]	.	.	5%	.	.
CN(C)C=NC(=O)c1cc(C(=O)c2ccc(Cl)cc2)c[nH]1	13%[59 µM]	-12%	?	-9%	-22%	20%
Fc1ccc(F)c(CN2CCN(c3ncccn3)CC2)c1	-10%[59 µM]	2%	-35%	-4%	-21%	15%
Cc1ccc(-n2nc(C)c(Sc3ccccc3[N+](=O)[O-])c2N)cc1	10µM*	2.4µM*	35µM*	?	?	?
CCC(Oc1ccccc1)C(=O)NCc1ccc(S(N)(=O)=O)cc1 (stereo not drawn)	6%[59 µM]	3%	10%	-4%	-9%	43%
CCOC(=O)c1ccsc1NC(=O)CCS(=O)(=O)c1ccccc1	6%	-1%	-34%	-13%	-8%	13%
O=C(COc1ccc(F)cc1)NC1CC(=O)N(c2ccc3c(c2)OCCO3)C1 (stereo not drawn)	7%[59 µM]	.	-3%	-2%	6%	44%
Cc1c2c(c(C)n1C)C(C(=O)NC1CCCCC1)N(Cc1ccccc1)C2=O (stereo not drawn)	50µM*	-19%	.	-20%	-10%	12%
COc1ccc(C(=O)Nc2ccc(Nc3ccccc3)cc2)cc1OC	.	-4%	9%	-26%	-6%	28%
CCOC(=O)c1ccccc1NC(=O)CSc1ccc(-c2ccccn2)nn1	.	-8%	2.8µM*	-4%	16µM*	55%
CCc1ccc(Oc2nc3c(C)cccn3c(=O)c2/C=C(\C#N)c2nc3ccccc3s2)cc1	-7%[59 µM]	.	2%	?	2%	28%
O=S(=O)(O)c1ccc(N=Nc2ccccc2)cc1	?	-14%	-10%	9%	-24%	21%
CCOCCCNCc1c(Cl)cccc1Cl	?	-6%	?	-3%	5µM*	?
COC(=O)[C@]12CCCCC=C1N(CCC1=CCCCC1)C(=O)[C@H](CC(=O)NCc1cccc(C(F)(F)F)c1)C2	.	1%	.	.	.	.
CNC(=S)N(C)/N=C1/C(=O)N(Cc2c(Cl)cccc2Cl)c2ccccc21	-20%[12.7 µM]	-1%	25µM*	-26%	5µM*	-49%
COc1ccccc1-c1cc(C(=O)Nc2ccccc2SC)no1	-5%[2.33 µM]	-20%	11%	-2%	5%	17%
CCC(Sc1nc2ncccc2o1)C(=O)Nc1ccc(OC)c(OC)c1 (stereo not drawn)	-3%[59 µM]	.	-12%	14%	-9%	16%
COc1cc(OC)c2cc(-c3ccncc3)cnc2c1	.	.	.	-11%	.	.
CCOc1ccc2nc(NC3=NC(c4ccc(OC)cc4)CC(=O)N3)nc(C)c2c1 (stereo not drawn)	10µM*	-3%	-1%[57.1 µM]	18%	79µM*	?
O=[N+]([O-])c1ccc(Cl)c(CN2CCC(O)CC2)c1	7.9µM*	-10%	56µM*	?	10µM*	45µM*
CC1=CC(=O)C=C(C)C1=NOc1ccccc1[N+](=O)[O-]	25µM*	-12%	1%	-11%	-28%	5%
O=C1Nc2ccccc2/C1=C/c1ccccc1F	4%	30µM*	?	?	?	4%
O=[N+]([O-])c1cc(Cl)ccc1N1CCN(c2ccccc2O)CC1	?	-9%	14µM*	-16%	40µM*	?
Cc1nnc(NCc2ccc(F)cc2)c2c1nnn2Cc1ccccc1Cl	-3%[59 µM]	.	3%	8%	-8%	39%
SMILES	G9a inh	PLK1 PBD block	BAZ2B block	VDR inh	JMJD2A Tudor	HP1b binding inh
CCn1nc(NC(=O)c2ccncc2)c2cc3cc(C)ccc3nc21	8%[59 µM]	3.8µM*	9%	-18%	-16%[11.4 µM]	0%
O=S(=O)(c1ccccc1F)N1CCN(Cc2cc3c(cc2O)OCO3)CC1	?	?	?	?	?	39%
Nc1c(Cl)ncnc1N/N=C/c1ccccn1	?	-11%	5.6µM*	-21%	28µM*	-19%
CCCSc1oc(-c2cccs2)nc1S(=O)(=O)c1ccc(C)cc1	-45%[59 µM]	.	10%	-1%	15%	64%
Clc1ccc(-n2nnnc2-c2ccccc2)cc1	45µM*	-29%	1%	3%	3%	-15%
Fc1ccccc1OCCn1c(=S)[nH]c2ccccc21	7.1µM*	?	-37%	-10%	?	33%
CCOC(=O)c1ccc(Nc2nc3nonc3nc2Nc2cccc(C)c2C)cc1	-50%[59 µM]	.	22µM*	3%	?	-1%
Cc1ccc(NS(=O)(=O)c2ccc(Cl)nc2)c(C)c1	-5%	-8%	-1%	-15%	-9%	21%
O=C(Nc1nn[nH]n1)c1ccc(S(=O)(=O)N2CCCCC2)cc1	50µM*	-2%	71µM*	0%	?	58%
Cc1sc(N)c(C(=O)c2ccccc2)c1C	.	3.8µM*	?	?	-5%[11.4 µM]	-23%
Cc1ccc(-n2ncc3c2CC(C)(C)CC3NC(=O)CCN2CCCO2)cc1 (stereo not drawn)	40%	-5%	-9%	11%	-6%	42%
CC(C)C[C@@H](CN)NC(=O)c1nc[nH]c1C(=O)N[C@@H](C)C(=O)CNC[C@H](C)NC(=O)c1nc[nH]c1C(=O)N[C@@H](Cc1ccccc1)C(=O)O	.	-9%	.	-20%	79µM*	52%
COc1cccc(-c2c(-c3ccccc3OC)ncn2Cc2cccc(-c3ccccc3)c2)c1	.	-10%	.	.	.	.
CC(C)n1cc(CN2CCC(n3nccc3NC(=O)C3CCCC3)CC2)cn1	.	3%	7%	-8%	1%	15%
C=CCc1cc(Cl)ccc1OCCNCCOC	?	-11%	50µM*	4%	1µM*	?
O=C(NCC1COc2ccccc2O1)c1cccc(S(=O)(=O)N2CCN(c3ccccc3)CC2)c1 (stereo not drawn)	-40%	-2%	0%	-2%	-28%	7%
COc1ccccc1N1CCN(C(=O)c2ccc3[nH]c4c(c3c2)CC(C)CC4)CC1 (stereo not drawn)	?	-6%	40µM*	5%	?	?
CCCn1c(SCC(=O)c2cc(C)c(C)cc2C)n[nH]c1=O	11µM*	-15%	3%	-14%	-5%	35%
CCCCNC(=O)CC1Nc2ccccc2NC1=O (stereo not drawn)	-32%	-9%	8%	6%	-24%	30%
